In PubChem BioAssay (NCATS):
Records with an inconclusive call do not appear. Active and inactive are the calls of the source. Calls come from the whole dose curve; as a rule, active = well fitted curve in the direction sought with a large enough effect; inconclusive = small, poorly fitted or top-dose-only effect, or another doubt; inactive = no such curve, though single readings can be large; an effect the other way counts as inactive or inconclusive.

What was measured:
MCC-26 = experiment: qHTS assay to identify novel small-molecules to repurpose for Merkel cell carcinoma treatment (AID 1296009); details: MCC and control cell lines, CellTiter-Glo viability, 72 h; series mostly up to 46 µM; note: nearly all actives have a fitted effect of over 60% in size
Summary of the method: (§1)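 Cell viability, measured as CellTiter-Glo luminescence, was normalized between DMSO and no-cell wells. The cells had been exposed to 8- or 11-point compound dilutions for 72 hr at 37 degree celsius.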

MKL-1 = experiment: as above; details: MCC and control cell lines, CellTiter-Glo viability, 72 h; series mostly up to 46 µM
Summary of the method: as §1

MKL-2 = experiment: as above; details: MCC and control cell lines, CellTiter-Glo viability, 72 h; series mostly up to 46 µM
Summary of the method: as §1

UISO = experiment: as above; details: MCC and control cell lines, CellTiter-Glo viability, 72 h; series mostly up to 46 µM
Summary of the method: as §1

WaGa = experiment: as above; details: MCC and control cell lines, CellTiter-Glo viability, 72 h; series mostly up to 46 µM
Summary of the method: as §1

C33A = experiment: Primary qHTS to identify gynecologic anti-cancer compounds using libraries of approved drugs and bioactive compounds (AID 1345084); details: Gynecologic cancer cell panel viability, ATPlite luminescence, 48 h; series mostly up to 57.5 µM; note: nearly all actives have a fitted effect of over 55% in size
Summary of the method: (§2)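 Five-point cytotoxicity, 48 h drug exposure at 37 C, 5% CO2, on cells seeded 16 h beforehand. ATP content read by ATPlite luminescence.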

CASKI = experiment: as above; details: Gynecologic cancer cell panel viability, ATPlite luminescence, 48 h; series mostly up to 57.5 µM
Summary of the method: as §2

Es-2 = experiment: as above; details: Gynecologic cancer cell panel viability, ATPlite luminescence, 48 h; series mostly up to 57.5 µM
Summary of the method: as §2

HeLa = experiment: as above; details: Gynecologic cancer cell panel viability, ATPlite luminescence, 48 h; series mostly up to 57.5 µM
Summary of the method: as §2

NIH3T3 = experiment: qHTS assay to identify novel small-molecules to repurpose for Merkel cell carcinoma treatment (AID 1296009); details: MCC and control cell lines, CellTiter-Glo viability, 72 h; at 44.8 µM (top of the series) unless noted; note: nearly all actives have a fitted effect of over 60% in size
Summary of the method: as §1

Measured: Potency
Potency is the fitted concentration of half-maximal effect.

Cc1cc(C(=O)NOCCO)c(Nc2ccc(I)cc2F)n(C)c1=O
inactive: MCC-26 | MKL-1 | MKL-2 | UISO | WaGa

CC(C=CC=C(C)C=CC1=C(C)CCCC1(C)C)=CC=CC=C(C)C=CC=C(C)C=CC1=C(C)CCCC1(C)C
inactive: MCC-26 | MKL-1 | UISO

c1ccc2c(Oc3nc(Nc4ccc(N5CCOCC5)cc4)c4ncn(C5CCCCC5)c4n3)cccc2c1
not listed: NIH3T3
inactive: all other assays above

Cn1cc(C=CC(=O)c2cccc(F)c2)cc1C=CC(=O)NO
inactive: MCC-26 | MKL-1 | NIH3T3 | UISO

O=C(C=Cc1ccc(CN(CCO)CCc2c[nH]c3ccccc23)cc1)NO
active: MCC-26 1.18 µM | MKL-1 0.418 µM | MKL-2 0.105 µM | UISO 1.18 µM | WaGa 0.105 µM

C[C@H]1[C@@H](OC(=O)CCC(=O)O)O[C@@H]2O[C@@]3(C)CC[C@@H]4[C@H](C)CC[C@@H]1[C@@]24OO3
inactive: MCC-26 | CASKI
active: MKL-1 10.5 µM | MKL-2 5.26 µM | UISO 4.18 µM | WaGa 6.62 µM

CCC[C@H]1C[C@H](C(=O)N[C@@H]([C@@H]2O[C@@H](SC)[C@@H](O)[C@@H](O)[C@@H]2O)[C@H](C)Cl)N(C)C1
not listed: NIH3T3
inactive: all other assays above

CC(O)(C#Cc1ccc2c(c1)N(c1nc(N)ncc1Cl)CC2)c1nccs1 (centres undefined)
not listed: NIH3T3
inactive: all other assays above

O=[N+]([O-])c1cn2c(n1)OC[C@@H](OCc1ccc(OC(F)(F)F)cc1)C2
inactive: MCC-26 | MKL-1 | MKL-2 | UISO | WaGa

Nc1ccc(C(=O)Nc2cccc(-c3nc(N4CCOCC4)c4oc5ncccc5c4n3)c2)cn1
active: CASKI 14.1 µM
inactive: MCC-26 | MKL-1 | MKL-2 | UISO

CON=C(C(=O)N[C@@H]1C(=O)N2C(C(=O)O)=C(CSC(=O)c3ccco3)CS[C@H]12)c1csc(N)n1
inactive: MCC-26 | MKL-1 | MKL-2 | WaGa

CC(C)N1[N]C(=C2C=c3cc(O)ccc3=N2)c2c(N)ncnc21
active: MCC-26 14.8 µM | MKL-1 10.5 µM | UISO 0.833 µM | WaGa 5.9 µM

CC(C)C[C@H](NC(=O)CNC(=O)c1cc(Cl)ccc1Cl)B1OC(=O)CC(CC(=O)O)(C(=O)O)O1 (some centres undefined)
active: MCC-26 0.59 µM | MKL-1 0.743 µM | MKL-2 0.187 µM | WaGa 0.209 µM

COc1cc2c(cc1OC)[C@@H]1C(=O)c3ccc4c(c3O[C@@H]1CO2)C=CC(C)(C)O4
inactive: MCC-26
active: MKL-1 1.87 µM | MKL-2 0.935 µM | WaGa 0.662 µM

CC(=O)OC[C@@H]1O[C@@H](n2ccc(=O)[nH]c2=O)[C@H](OC(C)=O)[C@H]1OC(C)=O
inactive: MCC-26 | MKL-1 | UISO | WaGa

CCCCC(=O)O[C@]1(C(=O)CO)[C@@H](C)C[C@H]2[C@@H]3CCC4=CC(=O)C=C[C@]4(C)[C@@]3(F)[C@@H](O)C[C@@]21C
not listed: NIH3T3
inactive: all other assays above

CCN(C(=O)c1c(O)c2c(Cl)cccc2n(C)c1=O)c1ccccc1
inactive: MCC-26 | MKL-1 | MKL-2 | WaGa

COc1ccc([C@@H]2CNC(=O)C2)cc1OC1CCCC1
inactive: MCC-26 | MKL-1 | NIH3T3

CN[C@@H]1C[C@H]2O[C@@](C)([C@H]1OC)n1c3ccccc3c3c4c(c5c6ccccc6n2c5c31)C(=O)N[C@H]4O
active: MCC-26 1.66 µM | MKL-1 5.26 µM | UISO 1.87 µM | WaGa 1.32 µM

CC1(C)O[C@@H]2C[C@H]3[C@@H]4CCC5=CC(=O)C=C[C@]5(C)[C@@H]4[C@@H](O)C[C@]3(C)[C@]2(C(=O)CO)O1
not listed: NIH3T3
inactive: all other assays above

O=C(NCc1ccccc1)[C@H](Cc1ccccc1)NC(=O)[C@@H]1O[C@@H]1C(=O)NCCc1ccc(O)cc1
inactive: MCC-26 | MKL-1 | UISO

Cc1coc2c1C(=O)C(=O)c1c-2ccc2c(C)cccc12
not listed: UISO | C33A | NIH3T3
inactive: all other assays above
